# Records with an inconclusive call do not appear. Where a call stands in place of a potency, no number is given. Activity calls are given as the source filed them. Unless noted, calls follow the shape of the dose curve; as a rule, active = well fitted curve in the direction sought with a large enough effect; inconclusive = small, poorly fitted or top-dose-only effect, or another doubt; inactive = no such curve, though single readings can be large; an effect the other way counts as inactive or inconclusive. Numbered stars: 1 amine (or outer) side, 2 acyl side, 3 side chain; on linkers, the order of the positions; unused ones are H or OH. Square brackets hold non-standard residues; d marks the D form. Peptide text beside a SMILES is read from it. X1 = CCCCCCCCCC(=O)[C@H](C(=O)[*:2])[C@@H]1CNC(=O)[C@@H](N[*:1])CS1
# Key:
# [1] = Panc-1005 Cancer Cell Toxicity qHTS against the NCATS CANVASS Library (AID 1347349); also: nearly all actives have a fitted effect of over 60% in size; also: potency is read from the fitted curve at half-maximal effect
# Method in brief: (§1)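 Following a 4 h pre-incubation of 1000 seeded cells, compounds were pinned in an 11-pnt dilution series and left for 72 h; viability then came from CellTiter-Glo.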
# [2] = SW1088 Cancer Cell Toxicity qHTS against the NCATS CANVASS Library (AID 1347350); also: nearly all actives have a fitted effect of over 75% in size
# Method in brief: as §1
# [3] = COV-362 Cancer Cell Toxicity qHTS against the NCATS CANVASS Library (AID 1347352); also: series mostly up to about 38 µM
# Method in brief: (§2)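 Toxicity was measured as CellTiter-Glo luminescence after 72 h exposure to an 11-point compound series. Compound was added to 1000 cells/well 4 h after seeding.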
# [4] = A2780 Cisplatin Sensitive Ovarian Cancer Cell Toxicity qHTS against the NCATS CANVASS Library (AID 1347353); also: nearly all actives have a fitted effect of over 60% in size; also: potency is read from the fitted curve at half-maximal effect
# Method in brief: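 Cisplatin-sensitive A2780 ovarian cells (750/well) received compound in 11 concentrations, and were incubated 72 h at 37 °C. ATP content was measured by ATPLite luminescence; bortezomib served as control.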
# [5] = UWB1.289-WTBRCA1 Cancer Cell Toxicity qHTS against the NCATS CANVASS Library (AID 1347354)
# Method in brief: as §2
# [6] = HEK293 12hr Apoptosis Induction qHTS against the NCATS CANVASS Library (AID 1347361)
# Method in brief: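 Read-out: Caspase-Glo 3/7 luminescence (DEVD substrate), 15 min RT. Preceded by 12 h compound exposure of HEK293, 500 cells/well, 11-pt qHTS titration; doxorubicin titration as control.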
# [7] = tested on: NAD(P)H diaphorase (Clostridium kluyveri); assay: Diaphorse counterscreen qHTS: Assay Interference Panel against the NCATS CANVASS Library (AID 1347362)
# Method in brief: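 Counterscreen for coupling-enzyme interference: resorufin fluorescence from resazurin/NADH turnover, read after 5 min at room temperature. Compounds were tested over an 11-point series after 15 min dark preincubation with diaphorase in PBS-Tween.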
# [8] = target: Luciferin 4-monooxygenase (Photinus pyralis) (UniProt P08659); assay: Firefly luciferase counterscreen qHTS: Assay Interference Panel against the NCATS CANVASS Library (AID 1347363); also: potency is read from the fitted curve at half-maximal effect
# Sequence of Luciferin 4-monooxygenase (Photinus pyralis) (P08659 whole entry, looked up): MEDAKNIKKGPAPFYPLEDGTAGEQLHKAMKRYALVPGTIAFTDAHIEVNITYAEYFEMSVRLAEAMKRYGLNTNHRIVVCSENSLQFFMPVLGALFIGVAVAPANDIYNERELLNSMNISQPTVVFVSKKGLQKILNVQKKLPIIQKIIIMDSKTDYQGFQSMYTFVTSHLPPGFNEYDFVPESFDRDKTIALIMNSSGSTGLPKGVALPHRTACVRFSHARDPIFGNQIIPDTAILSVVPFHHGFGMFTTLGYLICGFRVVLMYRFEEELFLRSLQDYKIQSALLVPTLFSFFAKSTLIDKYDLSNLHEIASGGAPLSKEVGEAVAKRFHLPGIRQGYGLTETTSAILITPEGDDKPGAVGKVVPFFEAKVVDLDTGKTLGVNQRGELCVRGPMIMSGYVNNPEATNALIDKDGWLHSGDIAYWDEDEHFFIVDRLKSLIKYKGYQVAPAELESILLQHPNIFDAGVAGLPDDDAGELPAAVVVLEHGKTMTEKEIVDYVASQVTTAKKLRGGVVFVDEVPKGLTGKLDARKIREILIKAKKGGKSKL
# Method in brief: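 Luminescence inhibition readout: compounds (11-point qHTS) sat 15 min at room temperature with substrate mix (0.013 mM luciferin and ATP), then firefly luciferase was added and signal read 5 min later.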
# [9] = KB-8-5-11 Cancer Cell Toxicity qHTS against the NCATS CANVASS Library (AID 1347364); also: nearly all actives have a fitted effect of over 75% in size
# Method in brief: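 Viability read as CellTiter-Glo luminescence after 72 h at 37 °C, 5% CO2. 11-point compound series on 500 KB-8-5-11 cells/well in DMEM/10% FBS. Follow-up plating included 1 uM tariquidar in the medium.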
# [10] = SDT Cancer Cell Toxicity qHTS against the NCATS CANVASS Library (AID 1347365); also: nearly all actives have a fitted effect of over 60% in size; also: potency is read from the fitted curve at half-maximal effect
# Method in brief: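 Cytotoxicity taken from CellTiterGlo ATP luminescence after 72 hr at 37C, 5% CO2. Canine glioma line SDT, 500 cells/well, treated at 11 concentrations; bortezomib dose series as control.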
# [11] = G06 Cancer Cell Toxicity qHTS against the NCATS CANVASS Library (AID 1347368); also: nearly all actives have a fitted effect of over 60% in size; also: potency is read from the fitted curve at half-maximal effect
# Method in brief: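 Viability measured by CellTiterGlo ATP luminescence after 72 hr at 37C, 5% CO2. Canine G06 glioma cells plated at 500/well. Compounds tested as 11-point qHTS titrations.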
# [12] = DH5-alpha competent E. coli microbial cell viability qHTS against the NCATS CANVASS Library (AID 1347377); conditions: outcome: dose series up to 46.1 µM unless noted
# Method in brief: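 Bacterial viability as ATP-dependent luminescence (BacTiter-Glo), read after overnight 37 °C exposure of DH5-alpha competent E. coli to compounds in 11-point titration.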
# [13] = qHTS for activators of Nrf2/ARE signaling pathway screened against the NCATS CANVASS Library (AID 1347391); also: nearly all actives have a fitted effect of over 60% in size; also: potency is read from the fitted curve at half-maximal effect
# Method in brief: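 Eleven-point qHTS, 16 h treatment of HepG2 cells carrying an ARE-driven beta-lactamase reporter; CCF4 ratio read (405 nm excitation, 460 and 530 nm emission), with CellTiter-Glo ATP luminescence for viability.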
# [14] = Vero-766 cells viability qHTS against the NCATS CANVASS Library: Counterscreen for Zika virus inhibition assay (AID 1347394)
# Method in brief: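 Uninfected Vero 766 (African green monkey) cells, 1000/well, attached overnight, then exposed 72 h at 37C to compounds (11-point qHTS). Viability read by CellTiter-Glo luminescence; media-only wells served as 100% inhibition.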
# [15] = HPAF-II 12hr Apoptosis Induction qHTS against the NCATS CANVASS Library (AID 1347358)
# Method in brief: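 Caspase-3/7 activation by DEVD-substrate luminescence (Caspase-Glo 3/7, 15 min, room temperature) after a 12-hour compound exposure in 11 concentrations, of HPAF-II pancreatic cells seeded at 500/well in DMEM with 10% FBS.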
# [16] = qHTS for Antimalaria activity screened against the NCATS CANVASS Library (AID 1347380); also: nearly all actives have a fitted effect of over 40% in size; also: potency is read from the fitted curve at half-maximal effect
# Method in brief: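 SYBR Green fluorescence at 485/535 nm was read 18 hr after lysis. This followed a 72 hr incubation at 37C in 5% O2, 5% CO2 of Dd2-infected erythrocytes (0.3% parasitemia, 2.5% final hematocrit) with compounds titrated over 11 concentrations.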
# [17] = target: Mitogen-activated protein kinase 10 (Mus musculus) (UniProt Q61831); assay: JNK3 AlphaScreen Assay (AID 530; active = well fitted curve in either direction with a large enough effect, not every such curve was filed as active;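 also: kinase came from lysate of stimulated human HepG2 cells; signal reports phosphorylation of biotinylated GST-cJun 1-79 at Ser73 with 10 µM ATP; series mostly up to about 57 µM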)
# Method in brief: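 qHTS titrations with 15 min compound pre-incubation before adding ATP (10 uM final). Read-out: AlphaScreen of Ser73-phosphorylated biotin-GST-cJun using HepG2 lysate JNK3 activated by IL-1β and TNFα.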
# [18] = target: 3',5'-cyclic-AMP phosphodiesterase 4B (Homo sapiens) (UniProt Q07343); assay: qHTS Assay for Inhibitors of PDE-IV (AID 607; active = well fitted activation curve with a large enough effect in the main read-out, with a control signal flat, not every such curve was filed as active)
# Sequence of 3',5'-cyclic-AMP phosphodiesterase 4B (Homo sapiens) (Q07343 whole entry, looked up): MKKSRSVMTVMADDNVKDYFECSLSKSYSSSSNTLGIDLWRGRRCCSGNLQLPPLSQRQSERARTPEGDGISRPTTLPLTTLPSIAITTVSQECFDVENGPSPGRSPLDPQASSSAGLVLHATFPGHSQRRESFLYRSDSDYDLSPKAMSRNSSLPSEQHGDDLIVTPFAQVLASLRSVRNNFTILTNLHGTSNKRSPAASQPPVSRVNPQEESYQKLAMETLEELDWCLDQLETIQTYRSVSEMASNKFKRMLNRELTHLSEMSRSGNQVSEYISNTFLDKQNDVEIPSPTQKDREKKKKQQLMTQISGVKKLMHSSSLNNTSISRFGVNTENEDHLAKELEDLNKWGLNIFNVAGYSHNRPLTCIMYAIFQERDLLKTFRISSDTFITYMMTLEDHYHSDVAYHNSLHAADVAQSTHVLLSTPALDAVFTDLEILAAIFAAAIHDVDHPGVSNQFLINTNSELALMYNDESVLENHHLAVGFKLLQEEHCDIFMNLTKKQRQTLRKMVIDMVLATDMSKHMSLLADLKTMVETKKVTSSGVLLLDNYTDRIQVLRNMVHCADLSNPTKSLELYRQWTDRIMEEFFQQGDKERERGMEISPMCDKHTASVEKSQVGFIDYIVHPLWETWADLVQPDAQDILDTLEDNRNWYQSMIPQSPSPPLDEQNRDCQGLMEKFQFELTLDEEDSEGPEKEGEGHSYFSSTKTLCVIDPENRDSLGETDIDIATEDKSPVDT
# Method in brief: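 Live HEK293 cells with a modified cyclic nucleotide-gated (CNG) channel report intracellular cAMP via membrane-potential dye fluorescence (ex 535/em 590 nm). Endogenous PDE-IV was targeted. Compounds were tested at up to 22.9 uM final; RO 20-1724 100 uM served as control.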
# [19] = UWB1.289 Cancer Cell Toxicity qHTS against the NCATS CANVASS Library (AID 1347347); also: nearly all actives have a fitted effect of over 60% in size; also: potency is read from the fitted curve at half-maximal effect
# Method in brief: as §1
SMILES,Potency [1],Potency [2],Potency [3],Potency [4],Potency [5],Potency [6],Potency [7],Potency [8],Potency [9],Potency [10],Potency [11],outcome [12],Potency [13],Potency [14],Potency [15],Potency [16],Potency [17],Potency [18],Potency [19]
CC(=O)[C@@H]1[C@@H](O)C[C@H]2[C@]3(C)CC[C@H]4C(C)(C)CCC[C@]4(CO)[C@H]3C[C@H]3OC(=O)[C@@H]1[C@@]32C,inactive,inactive,inactive,inactive,inactive,inactive,inactive,inactive,inactive,inactive,inactive,inactive,inactive,inactive,,,,,
Oc1ccc([C@H]2Oc3ccc(/C=C/c4cc(O)cc(O)c4)cc3C2c2cc(O)cc(O)c2)cc1 (some centres undefined),inactive,,inactive,inactive,inactive,inactive,inactive,,inactive,inactive,inactive,inactive,inactive,,inactive,0.003 µM (active),,,
CN(C)CCCCSC(=N)N,,,,,,,,,,,,,,,,,inactive,inactive,
O=c1cc(-c2ccc(O)c(O[C@@H]3O[C@H](CO)[C@@H](O)[C@H](O)[C@H]3O)c2)oc2cc(O[C@@H]3O[C@H](CO)[C@@H](O)[C@H](O)[C@H]3O)cc(O)c12,inactive,inactive,inactive,,inactive,inactive,,inactive,inactive,,,inactive,inactive,inactive,,0.0047 µM (active),,,
C=C1C(=O)O[C@H]2C[C@H](C)[C@@H]3CC(=O)C(C)=C3[C@H](O)[C@H]12,18.8 µM (active),inactive,,2.96 µM (active),,,inactive,,,16.6 µM (active),7.43 µM (active),,,,inactive,,,,
CCCCCCCCCC(=O)[C@@H]1C(=O)N[C@@H](CC(C)C)C(=O)N[C@H](C)C(=O)N2CCC[C@H]2C(=O)N[C@@H](C(C)C)C(=O)N[C@H]2CS[C@H]1CNC2=O (cyclo(L[dA]PV[X1])),inactive,,inactive,inactive,inactive,inactive,,inactive,inactive,,,,,inactive,,0.0033 µM (active),,,inactive
CC(C)(Br)[C@@H](Cl)C[C@H](Br)[C@](C)(Cl)/C=C/Br,,,,2.35 µM (active),inactive,inactive,inactive,inactive,,18.7 µM (active),13.2 µM (active),inactive,,inactive,inactive,inactive,,,18.8 µM (active)
COc1c(O)cc2oc(-c3ccccc3)cc(=O)c2c1O,inactive,inactive,inactive,20.9 µM (active),inactive,,inactive,0.544 µM (active),,inactive,inactive,inactive,13.2 µM (active),,inactive,,,,
CN1CCc2cc3c(c4c2[C@H]1[C@@H](O)c1ccccc1-4)OCO3,16.8 µM (active),inactive,,,inactive,,,inactive,,18.7 µM (active),,,20.9 µM (active),inactive,inactive,,,,
